The values that follow come from the supplement of paper PMC8975748.

Where a name gives a salt, the structure may show the parent alone.

For this experiment, the system named is Saccharomyces cerevisiae BY4741 SeMeCo community. Kind of experiment: z-score of subpopulation abundance vs DMSO median, subpopulation auxotrophic for HLUM; higher = larger share of this subpopulation than in DMSO controls. The settings on record: 10 µM; 24 h; SM minimal medium; subpopulation (auxotrophy): HLUM. As to the method: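 Fluorescent four-plasmid SeMeCo (self-establishing metabolically cooperating S. cerevisiae BY4741 community; plasmids pH-mRuby2, pL-mWasabi, pU-eCFP, pM-TagRFP657) was grown 24 h in minimal SM medium with each Selleck FDA-approved drug at 10 µM in 384-well plates. Cells were fixed and imaged by high-content confocal microscopy. For each auxotrophic subpopulation (and the prototroph), a z-score gives the deviation from the DMSO vehicle-control population median.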
Take `CC(C)c1nc(N(C)S(C)(=O)=O)nc(-c2ccc(F)cc2)c1/C=C/[C@@H](O)C[C@@H](O)CC(=O)O` [Rosuvastatin Calcium]: the “z-score of subpopulation abundance” value came to 0.9.

For `C[C@]12CC[C@@H]3c4ccc(O)cc4CC[C@H]3[C@@H]1C[C@@H](O)[C@@H]2O` [Estriol], the “z-score of subpopulation abundance” value is -0.69.

For `CC(C)[N+](C)(CCOC(=O)C1c2ccccc2Oc2ccccc21)C(C)C` [Propantheline bromide], the “z-score of subpopulation abundance” value was -0.56.

Regarding `CC[N+](CC)(CC)CCOc1cccc(OCC[N+](CC)(CC)CC)c1OCC[N+](CC)(CC)CC` [Gallamine Triethiodide], the “z-score of subpopulation abundance” value is -0.08.

For `N=C(N)NC(=O)c1nc(Cl)c(N)nc1N` [Amiloride HCl dihydrate], the “z-score of subpopulation abundance” value was -0.95.

On to `CC[N+](CC)(CC)CC` [Tetraethylammonium bromide], for which the “z-score of subpopulation abundance” value came to 1.04.

`COc1ncnc(NS(=O)(=O)c2ccc(N)cc2)c1OC` [Sulfadoxine]: the “z-score of subpopulation abundance” value turned out to be 0.32.

Consider `CC1(C)S[C@@H]2[C@H](NC(=O)[C@H](NC(=O)N3CCNC3=O)c3ccccc3)C(=O)N2[C@H]1C(=O)O` [Azlocillin sodium salt], for which the “z-score of subpopulation abundance” value is 0.63.

In the case of `CC(C)COc1ccc(CNC(=O)N(Cc2ccc(F)cc2)C2CCN(C)CC2)cc1` [Pimavanserin], the “z-score of subpopulation abundance” value is -0.3.

In the case of `CO[C@@]1(NC(=O)C(C(=O)O)c2ccc(O)cc2)C(=O)N2C(C(=O)O)=C(CSc3nnnn3C)CO[C@@H]21` (stereo not given in full) [Latamoxef sodium], the “z-score of subpopulation abundance” value is 0.61.

On to `C=C1CCC2C(C)(CO)C(O)CCC2(C)C1CC=C1C=COC1=O` (stereo not given) [Dehydroandrographolide], for which the “z-score of subpopulation abundance” value was found to be 0.91.

For the compound `O=C1CCc2cc(OCCCCc3nnnn3C3CCCCC3)ccc2N1` [Cilostazol], the “z-score of subpopulation abundance” value was -0.57.

As for `NC(=O)Cc1cccc(C(=O)c2ccccc2)c1N` [Nepafenac], the “z-score of subpopulation abundance” value came out at 0.1.

On to `CCn1cc(C(=O)O)c(=O)c2cnc(N3CCNCC3)nc21` [Pipemidic acid], for which the “z-score of subpopulation abundance” value worked out at 0.28.

`CO/N=C(\C(=O)N[C@@H]1C(=O)N2C(C(=O)O)=C(CSc3nnnn3C)CS[C@H]12)c1csc(N)n1` [Cefmenoxime hydrochloride]: the “z-score of subpopulation abundance” value was -0.52.

As for `Nc1ccc(S(=O)(=O)Nc2ncccn2)cc1` [Sulfadiazine], the “z-score of subpopulation abundance” value turned out to be 1.03.

Regarding `Oc1cccc(O)c1` [Resorcinol], the “z-score of subpopulation abundance” value was -0.65.

Regarding `CN(C)CCCN1c2ccccc2Sc2ccccc21` [Promazine hydrochloride], the “z-score of subpopulation abundance” value was determined as 0.6.

Take `Nc1ccc(C(=O)O)c(O)c1` [4-Aminosalicylic acid]: the “z-score of subpopulation abundance” value was -0.18.

Regarding `CCOc1cc(N)c(Cl)cc1C(=O)NCC1CN(Cc2ccc(F)cc2)CCO1` (stereo not given) [Mosapride Citrate], the “z-score of subpopulation abundance” value was 1.04.

Turning to `Cc1cccc(C)c1NC(=O)C1CCCCN1C` (stereo not given) [Mepivacaine HCl], the “z-score of subpopulation abundance” value turned out to be 0.2.

Turning to `CC(=O)N1CCN(c2ccc(OCC3COC(Cn4ccnc4)(c4ccc(Cl)cc4Cl)O3)cc2)CC1` (stereo not given) [Ketoconazole], the “z-score of subpopulation abundance” value was -0.62.

`OCCN(CCO)c1nc(N2CCCCC2)c2nc(N(CCO)CCO)nc(N3CCCCC3)c2n1` [Dipyridamole]: the “z-score of subpopulation abundance” value is -1.34.

Turning to `CCCCNC(=O)NS(=O)(=O)c1ccc(C)cc1` [Tolbutamide], the “z-score of subpopulation abundance” value came out at 0.19.

Regarding `NCC[C@H](O)C(=O)N[C@@H]1C[C@H](N)[C@@H](O[C@H]2O[C@H](CN)[C@@H](O)[C@H](O)[C@H]2O)[C@H](O)[C@H]1O[C@H]1O[C@H](CO)[C@@H](O)[C@H](N)[C@H]1O` [Amikacin disulfate], the “z-score of subpopulation abundance” value was 0.42.

In the case of `CCCCCCCCCCCCCCCC[N+](C)(C)C` [Cetrimonium Bromide (CTAB)], the “z-score of subpopulation abundance” value is 29.4.

`CN1C2CCC1CC(OC(=O)C(O)c1ccccc1)C2` (stereo not given) [Homatropine Bromide]: the “z-score of subpopulation abundance” value is 0.14.

As for `Cc1cnc(NC(=O)C2=C(O)c3ccccc3S(=O)(=O)N2C)s1` [Meloxicam], the “z-score of subpopulation abundance” value was -0.98.

For `CC(C)(C)CC(C)(C)c1ccc(OCCOCC[N+](C)(C)Cc2ccccc2)cc1` [Benzethonium Chloride], the “z-score of subpopulation abundance” value was found to be 0.07.

With `O=C(Nc1cc(Cl)cc(Cl)c1O)c1c(O)c(Cl)cc(Cl)c1Cl` [Oxyclozanide], the “z-score of subpopulation abundance” value was determined as 2.05.

Regarding `Cc1nccn1CC1CCc2c(c3ccccc3n2C)C1=O` (stereo not given) [Ondansetron Hydrochloride Dihydrate], the “z-score of subpopulation abundance” value is -0.23.

For `OC(c1cc(C(F)(F)F)nc2c(C(F)(F)F)cccc12)C1CCCCN1` (stereo not given) [Mefloquine HCl], the “z-score of subpopulation abundance” value was 0.33.

For the compound `O=c1[nH]c(=O)n([C@H]2C[C@H](O)[C@@H](CO)O2)cc1I` [Idoxuridine], the “z-score of subpopulation abundance” value was -0.73.

For `CCN(CC)CCOC(=O)c1ccc(N)cc1Cl` [Chloroprocaine HCl], the “z-score of subpopulation abundance” value worked out at 0.58.

For the compound `COc1ccnc(C[S+]([O-])c2nc3cc(OC(F)F)ccc3[nH]2)c1OC` (stereo not given) [Pantoprazole sodium], the “z-score of subpopulation abundance” value was -0.49.

Regarding `C[C@]1(COc2ccc(N3CCC(Oc4ccc(OC(F)(F)F)cc4)CC3)cc2)Cn2cc([N+](=O)[O-])nc2O1` [Delamanid], the “z-score of subpopulation abundance” value came out at 0.08.

As for `O=C1NC(=O)C(c2ccccc2)(c2ccccc2)N1` [Phenytoin], the “z-score of subpopulation abundance” value was -0.04.

With `Cc1cccc(N(C)C(=S)Oc2ccc3ccccc3c2)c1` [Tolnaftate], the “z-score of subpopulation abundance” value is -1.09.

With `c1cnc2cc3c(cc2n1)[C@@H]1CNC[C@H]3C1` [Varenicline Tartrate], the “z-score of subpopulation abundance” value came to 0.16.

Take `CC#C[C@]1(O)CC[C@H]2[C@@H]3CCC4=CC(=O)CCC4=C3[C@@H](c3ccc(N(C)C)cc3)C[C@@]21C` [Mifepristone]: the “z-score of subpopulation abundance” value is -0.67.
